Results as given in PubChem BioAssay AID2642 (Johns Hopkins Ion Channel Center, 2010).
In all, about 310,000 compounds went through this assay and about 3,900 (1.3%) were called active.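 Rule for the calls: active = compounds whose thallium flux B-score, printed positive for inhibition, exceeds three library SD while starting fluorescence stays within three; inactive = the rest.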 Shown is part of a subset that was picked to be rich in actives.

Molecular target: Potassium voltage-gated channel subfamily KQT member 1 (Homo sapiens) (UniProt P51787)
Sequence (P51787 whole entry, looked up): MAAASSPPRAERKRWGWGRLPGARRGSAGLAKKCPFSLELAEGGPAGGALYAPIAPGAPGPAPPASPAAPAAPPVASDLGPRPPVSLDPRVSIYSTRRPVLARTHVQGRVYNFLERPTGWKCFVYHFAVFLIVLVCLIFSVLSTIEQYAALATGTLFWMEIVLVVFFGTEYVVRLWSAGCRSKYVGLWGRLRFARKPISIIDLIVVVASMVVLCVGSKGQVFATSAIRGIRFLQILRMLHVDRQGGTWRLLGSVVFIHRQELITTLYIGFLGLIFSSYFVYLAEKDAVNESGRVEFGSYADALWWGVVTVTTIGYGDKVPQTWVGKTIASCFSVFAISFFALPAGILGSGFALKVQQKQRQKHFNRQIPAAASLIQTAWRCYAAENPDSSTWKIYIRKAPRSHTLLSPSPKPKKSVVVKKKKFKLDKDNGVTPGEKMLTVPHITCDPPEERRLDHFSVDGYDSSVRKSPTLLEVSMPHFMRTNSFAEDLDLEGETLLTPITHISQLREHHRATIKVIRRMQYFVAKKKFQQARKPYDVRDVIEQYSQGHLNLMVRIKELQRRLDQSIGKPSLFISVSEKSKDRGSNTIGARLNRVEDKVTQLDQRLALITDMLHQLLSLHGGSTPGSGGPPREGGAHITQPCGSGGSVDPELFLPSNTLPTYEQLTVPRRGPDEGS
Experiment: KCNQ1 potassium current blockers – cell-based, thallium flux, high-throughput, primary screen (AID 2642);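 note: channel opened by potassium depolarization with thallium stimulus after 20 min compound exposure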
Conditions: CHO-K1 KCNQ1, FluxOR thallium flux fluorescence, at 10 µM; active compounds read high

Structure (SMILES)	B-score
CC(C)(C)c1ccc(CN2C(=O)CN=C(c3ccccc3)c3ccccc32)cc1	6 (active)
C/C(=N/O)c1ccc2ccc3ccccc3c2c1	inactive
O=C(Nc1cccc2ccccc12)N1CCC2(CC1)OCCO2	inactive
O=C1CC(=O)N(Cc2ccccc2)C(=O)N1CCCCCCN1C(=O)CC(=O)N(Cc2ccccc2)C1=O	inactive
CN(C)c1nc(N(C)C)nc(N(C#N)CCCl)n1	inactive
CCN1C(=O)C(=Cc2c(C)n(CC(=O)NCC3CCCO3)c3ccccc23)C(=O)N(CC)C1=S (stereo not given)	inactive
CCCCCCCCCCCCn1ccc(=N)cc1	13 (active)
CN(C)S(=O)(=O)c1cc(C(=O)N2CCC(C(=O)O)(c3ccccc3)CC2)ccc1Cl	inactive
COc1ccccc1N1CCN(C(CNC(=O)Oc2ccccc2)c2cccnc2)CC1 (stereo not given)	inactive
O=C(N/N=C/c1c(O)n(C2CC2)c(=S)[nH]c1=O)c1ccccc1Cl	inactive
Cc1ccc(-c2nc3ccccc3c(=O)n2-c2ccc(Br)cn2)cc1	inactive
CCOc1ccc(-c2cc(C)[n+](CCN(CC)CC)c(-c3ccc(OCC)cc3)c2)cc1	7 (active)
CC1=CC(=Cc2sc3ccccc3[n+]2C)C=C(C)O1	inactive
COC(=O)C1=C(c2ccccc2)C[C@@H]2CC[C@H]1N2C(=O)N1CCCCC1	inactive
C=Cn1ccnc1P(=S)(c1cc(N(CC)CC)ns1)c1nccn1C=C	inactive
O=c1[nH]c(=O)n(-c2ccc(F)cc2)c(O)c1C=NCCN1CCCCC1	inactive
CCOc1cccc(=NC2CCCCC2)c2c(C)[nH]c(C)c12	7 (active)
C/C=C/CC1(CC)C(=O)NC(=S)NC1=O	inactive
CSC1=NP(=S)(SC)N(C)c2nc3n(c21)CCC3 (stereo not given)	inactive
Clc1ccc2nc3c(c(-c4ccccc4)c2c1)CNCC3	inactive
